Measured values reported in PubChem BioAssay (NCI).
About 79,000 compounds went through this panel and 15% of them were active in at least one assay; those are over-represented in the sample as a whole. Calls of active or inactive are those of the source. No stated cut-off is given here; in the data, active means growth inhibition above about 70%; inactive means the rest.

Tests used:
[1] = NCI Yeast Anticancer Drug Screen. Data for the rad52 strain (AID 147);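 further: 0% = growth of vehicle-treated control cultures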; details: S. cerevisiae rad52 mutant growth inhibition, stronger effect = higher value
Summary of the method: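 Read-out: growth inhibition versus vehicle-treated controls. Cells were a DNA repair-deficient yeast strain treated with compounds.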

[2] = NCI Yeast Anticancer Drug Screen. Data for the wt1 strain (AID 149);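 further: 0% = growth of vehicle-treated wt1 cultures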; details: S. cerevisiae wt1 strain (SPY 50644) growth inhibition, stronger effect = higher value
Summary of the method: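 Each compound is tested on wt1 yeast and the loss of growth versus vehicle gives the inhibition value.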

[3] = NCI Yeast Anticancer Drug Screen. Data for the mgt1 strain (AID 153); details: S. cerevisiae mgt1 mutant growth inhibition, stronger effect = higher value
Summary of the method: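 mgt1 yeast grown with test compound; read-out is growth inhibition versus vehicle-treated cultures.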

[4] = NCI Yeast Anticancer Drug Screen. Data for the rad50 strain (AID 155);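 further: 0% = growth of vehicle-only cultures of the same strain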; details: S. cerevisiae rad50 strain growth inhibition, stronger effect = higher value
Summary of the method: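 Vehicle-treated cultures provide the reference for the growth inhibition reported for compound-exposed, repair-deficient yeast.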

[5] = NCI Yeast Anticancer Drug Screen. Data for the mec2-1 strain (AID 157); details: S. cerevisiae mec2-1 strain, stronger effect = higher value
Summary of the method: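 Yeast mec2-1 mutant treated with compound. Readout: growth inhibition vs vehicle controls.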

[6] = NCI Yeast Anticancer Drug Screen. Data for the rad14 strain (AID 159);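 further: 0% = growth of vehicle-treated control cultures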; details: S. cerevisiae rad14 strain growth inhibition, stronger effect = higher value
Summary of the method: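 Inhibition of growth is reported for a repair-deficient yeast mutant following compound treatment, calculated relative to cultures that received vehicle.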

[7] = NCI Yeast Anticancer Drug Screen. Data for the sgs1 mgt1 strain (AID 161);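 further: 0% = growth of cultures given vehicle only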; details: S. cerevisiae sgs1 mgt1 strain, stronger effect = higher value
Summary of the method: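 Inhibition of yeast growth, normalised to vehicle-treated controls, is reported for a strain bearing genetic alterations in DNA damage repair.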

[8] = NCI Yeast Anticancer Drug Screen. Data for the CLN2oe strain (AID 163);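 further: 0% = growth of vehicle-only control cultures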; details: S. cerevisiae CLN2oe strain, stronger effect = higher value
Summary of the method: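 Read-out: yeast growth inhibition, expressed relative to vehicle-only controls. The strain bears an engineered cell-cycle alteration.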

[9] = NCI Yeast Anticancer Drug Screen. Data for the cln2 rad14 strain (AID 165);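 further: 0% = growth equal to vehicle treated cultures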; details: S. cerevisiae cln2 rad14 strain, stronger effect = higher value
Summary of the method: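 cln2 rad14 yeast strain; compound exposure; growth inhibition read vs vehicle controls.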

[10] = NCI Yeast Anticancer Drug Screen. Data for the bub3 strain (AID 167); details: S. cerevisiae bub3 mutant strain, stronger effect = higher value
Summary of the method: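 Mutant yeast screening strain plus compound; vehicle-treated cultures serve as the 0% inhibition reference.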

[11] = NCI Yeast Anticancer Drug Screen. Data for the wt2 strain (AID 169); details: S. cerevisiae wt2 strain growth inhibition, stronger effect = higher value
Summary of the method: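 Read-out: growth inhibition versus vehicle-treated control cultures after compound exposure of the yeast strain.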

[12] = NCI Yeast Anticancer Drug Screen. Data for the mlh1 strain (AID 171);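 further: 0% = growth of vehicle-treated control cultures of the same strain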; details: S. cerevisiae mlh1 strain growth inhibition, stronger effect = higher value
Summary of the method: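 Read-out: growth inhibition versus vehicle controls. Strain: engineered yeast with a defined DNA repair or cell cycle defect, compound-treated.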

[13] = NCI Yeast Anticancer Drug Screen. Data for the sgs1 strain (AID 173);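 further: 0% = growth of vehicle-only control cultures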; details: S. cerevisiae sgs1 mutant, stronger effect = higher value
Summary of the method: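 Read-out: yeast growth inhibition relative to vehicle controls, following compound exposure of a strain with a defined DNA repair/cell cycle alteration.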

[14] = NCI Yeast Anticancer Drug Screen. Data for the mlh1 rad18 strain (AID 175); details: S. cerevisiae mlh1 rad18 strain growth inhibition, stronger effect = higher value
Summary of the method: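 Yeast w/ defined DNA-repair lesions; compound exposure; growth vs vehicle controls → % inhibition.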

[15] = NCI Yeast Anticancer Drug Screen. Data for the rad18 strain (AID 177); details: S. cerevisiae rad18 mutant growth inhibition, stronger effect = higher value
Summary of the method: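 Readout: growth inhibition vs vehicle controls. Cells: genetically altered yeast strain, DNA repair defect.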

[16] = at 5.0 µM (retest, dose inferred, filed as 0.5)
[17] = at 50.0 µM (retest, dose inferred, filed as 5.0)

Measured: growth inhibition

CNC(=O)ON(C(C)=O)C(=O)NC
inactive: [1]; at 1.2 µM -27% | [1]; at 3.7 µM -14% | [1]; at 11.0 µM -22% | [1]; at 33.0 µM -38% | [1]; at 100.0 µM -24% | [2]; at 1.2 µM -60% | [2]; at 3.7 µM -52% | [2]; at 11.0 µM -58% | [2]; at 33.0 µM -65% | [2]; at 100.0 µM -60% | [3]; at 1.2 µM -9% | [3]; at 3.7 µM 0% | [3]; at 11.0 µM 0% | [3]; at 33.0 µM 8% | [3]; at 100.0 µM 12% | [4]; at 1.2 µM -17% | [4]; at 3.7 µM -40% | [4]; [16] 13% | [4]; at 11.0 µM -20% | [4]; at 33.0 µM -17% | [4]; [17] 26% | [4]; at 100.0 µM -4% | [5]; at 1.2 µM -9% | [5]; at 3.7 µM -4% | [5]; [16] 2% | [5]; at 11.0 µM 5% | [5]; at 33.0 µM 4% | [5]; [17] 31% | [5]; at 100.0 µM -9% | [6]; at 1.2 µM -47% | [6]; at 3.7 µM -35% | [6]; at 11.0 µM -48% | [6]; at 33.0 µM -47% | [6]; at 100.0 µM -47% | [7]; [16] 62% | [8]; at 1.2 µM -30% | [8]; at 3.7 µM 2% | [8]; at 11.0 µM 19% | [8]; at 33.0 µM 14% | [8]; at 100.0 µM 11% | [9]; [16] 35% | [10]; at 1.2 µM 3% | [10]; at 3.7 µM 4% | [10]; [16] 31% | [10]; at 11.0 µM 23% | [10]; at 33.0 µM 35% | [10]; at 50.0 µM 52% | [10]; at 100.0 µM 60% | [11]; at 1.2 µM -24% | [11]; at 3.7 µM -20% | [11]; at 11.0 µM -22% | [11]; at 33.0 µM -42% | [11]; at 100.0 µM -10% | [12]; at 1.2 µM -43% | [12]; at 3.7 µM -27% | [12]; at 11.0 µM -11% | [12]; at 33.0 µM 4% | [12]; at 100.0 µM -9% | [13]; at 1.2 µM -26% | [13]; at 3.7 µM -49% | [13]; at 11.0 µM -13% | [13]; at 33.0 µM -15% | [13]; at 100.0 µM -19% | [14]; [16] 12% | [14]; [17] 22% | [15]; at 1.2 µM -6% | [15]; at 3.7 µM -24% | [15]; at 11.0 µM -21% | [15]; at 33.0 µM 0% | [15]; at 100.0 µM 24%
active: [7]; [17] 100% | [7]; at 50.0 µM 87.7% | [9]; [17] 99% | [9]; at 50.0 µM 86.2% | [10]; [17] 100%
